Experimental data: PubChem BioAssay AID1159580 (chemical genetic matrix, 2015)
Out of some 5,500 compounds screened, about 2,000 (36%) were called active. Roughly 18% stayed inconclusive and do not appear here. Rule as the data show it: active = normalized growth mostly below about 0.91 (no sharp cut-off); inconclusive = no clear call, values can overlap the other calls; inactive = mostly above about 0.92. The list shows a part of the results.

Test: chemical genetic growth profiling, strain panel (AID 1159580);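 also: tested at 20 µM; growth read once vehicle control cultures reached saturation at 30 °C; 1 = growth at the plate median or of vehicle wells; lower values mean less growth of the strain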
Conditions: growth OD

Measured: normalized growth

CC(C)c1nc(N(C)S(C)(=O)=O)nc(-c2ccc(F)cc2)c1/C=C/[C@@H](O)C[C@@H](O)CC(=O)O
inactive: S. cerevisiae deletion strains, locus YJR075W, strain HOC1, active compounds read low 0.996 | S. cerevisiae deletion strains, locus YKL009W, strain mrt4, active compounds read low 1.01 | S. cerevisiae deletion strains, locus YKL068W, active compounds read low 1.03 | S. cerevisiae deletion strains, locus YKL085W, strain MDH1 (second series), active compounds read low 0.992 | S. cerevisiae deletion strains, locus YKL085W, strain MDH1, active compounds read low 0.992 | S. cerevisiae deletion strains, locus YKL160W, strain elf1, active compounds read low 0.994 | S. cerevisiae deletion strains, locus YKL190W, strain CNB1, active compounds read low 1.01 | S. cerevisiae deletion strains, locus YKR001C, strain vps1, active compounds read low 1.03 | S. cerevisiae deletion strains, locus YKR026C, strain gcn3, active compounds read low 1.02 | S. cerevisiae deletion strains, locus YKR091W, strain srl3, active compounds read low 1.01 | S. cerevisiae deletion strains, locus YLL001W, strain dnm1, active compounds read low 1.03 | S. cerevisiae deletion strains, locus YLL026W, active compounds read low 1.01 | S. cerevisiae deletion strains, locus YLR027C, strain aat2, active compounds read low 1.01 | S. cerevisiae deletion strains, locus YLR039C, strain RIC1, active compounds read low 1.31 | S. cerevisiae deletion strains, locus YLR058C, strain SHM2, active compounds read low 1 | S. cerevisiae deletion strains, locus YLR102C, strain apc9, active compounds read low 1.02 | S. cerevisiae deletion strains, locus YLR221C, strain rsa3, active compounds read low 1.06 | S. cerevisiae deletion strains, locus YLR258W, strain gsy2, active compounds read low 1.01 | S. cerevisiae deletion strains, locus YLR262C, strain YPT6 (second series), active compounds read low 1.1 | S. cerevisiae deletion strains, locus YLR262C, strain YPT6, active compounds read low 1.26 | S. cerevisiae deletion strains, locus YLR268W, strain sec22, active compounds read low 0.994 | S. cerevisiae deletion strains, locus YLR320W, strain mms22, active compounds read low 1.01 | S. cerevisiae deletion strains, locus YLR330W, strain CHS5, active compounds read low 0.999 | S. cerevisiae deletion strains, locus YLR342W, strain FKS1 (second series), active compounds read low 1.03 | S. cerevisiae deletion strains, locus YLR342W, strain FKS1, active compounds read low 1.03 | S. cerevisiae deletion strains, locus YLR357W, strain rsc2, active compounds read low 0.994 | S. cerevisiae deletion strains, locus YLR370C, strain arc18, active compounds read low 1.03 | S. cerevisiae deletion strains, locus YLR371W, strain rom2, active compounds read low 1.01 | S. cerevisiae deletion strains, locus YLR384C, strain iki3, active compounds read low 1 | S. cerevisiae deletion strains, locus YLR418C, strain cdc73, active compounds read low 1 | S. cerevisiae deletion strains, locus YML016C, strain PPZ1, active compounds read low 0.999 | S. cerevisiae deletion strains, locus YML032C, strain rad52, active compounds read low 1.01 | S. cerevisiae deletion strains, locus YML120C, strain ndi1, active compounds read low 1.02 | S. cerevisiae deletion strains, locus YML124C, strain tub3, active compounds read low 0.997 | S. cerevisiae deletion strains, locus YMR058W, strain fet3, active compounds read low 1.02 | S. cerevisiae deletion strains, locus YMR078C, strain ctf18, active compounds read low 1.01 | S. cerevisiae deletion strains, locus YMR125W, strain sto1, active compounds read low 1.02 | S. cerevisiae deletion strains, locus YMR129W, active compounds read low 1.04 | S. cerevisiae deletion strains, locus YMR205C, strain PFK2, active compounds read low 1.02 | S. cerevisiae deletion strains, locus YMR223W, strain ubp8, active compounds read low 1.01 | S. cerevisiae deletion strains, locus YMR231W, strain pep5, active compounds read low 0.958 | S. cerevisiae deletion strains, locus YMR263W, strain SAP30, active compounds read low 0.994 | S. cerevisiae deletion strains, locus YMR307W, strain GAS1, active compounds read low 1.01 | S. cerevisiae deletion strains, locus YNL067W, strain RPL9B, active compounds read low 0.989 | S. cerevisiae deletion strains, locus YNL071W, strain lat1, active compounds read low 1.01 | S. cerevisiae deletion strains, locus YNL128W, strain TEP1, active compounds read low 0.988 | S. cerevisiae deletion strains, locus YNL153C, strain GIM3, active compounds read low 0.989 | S. cerevisiae deletion strains, locus YNL209W, strain ssb2, active compounds read low 1.02 | S. cerevisiae deletion strains, locus YNL233W, strain BNI4, active compounds read low 0.988 | S. cerevisiae deletion strains, locus YNL248C, strain rpa49, active compounds read low 1.02 | S. cerevisiae deletion strains, locus YNL250W, strain rad50, active compounds read low 0.982 | S. cerevisiae deletion strains, locus YNL271C, strain bni1, active compounds read low 0.976 | S. cerevisiae deletion strains, locus YNL298W, strain CLA4, active compounds read low 1.02 | S. cerevisiae deletion strains, locus YNL307C, strain MCK1, active compounds read low 1.02 | S. cerevisiae deletion strains, locus YNL322C, strain KRE1 (second series), active compounds read low 1.03 | S. cerevisiae deletion strains, locus YNL322C, strain KRE1, active compounds read low 1 | S. cerevisiae deletion strains, locus YNR049C, strain mso1, active compounds read low 1.02 | S. cerevisiae deletion strains, locus YNR052C, strain pop2, active compounds read low 0.929 | S. cerevisiae deletion strains, locus YOL006C, strain TOP1, active compounds read low 1.01 | S. cerevisiae deletion strains, locus YOL012C, strain htz1 0.882 | S. cerevisiae deletion strains, locus YOL147C, strain pex11, active compounds read low 1.01 | S. cerevisiae deletion strains, locus YOR001W, strain rrp6, active compounds read low 1.01 | S. cerevisiae deletion strains, locus YOR061W, strain CKA2, active compounds read low 0.994 | S. cerevisiae deletion strains, locus YOR069W, strain VPS5, active compounds read low 1.01 | S. cerevisiae deletion strains, locus YOR070C, strain gyp1, active compounds read low 1.01 | S. cerevisiae deletion strains, locus YOR080W, strain dia2, active compounds read low 1.01 | S. cerevisiae deletion strains, locus YOR083W, strain WHI5, active compounds read low 0.996 | S. cerevisiae deletion strains, locus YOR106W, strain vam3, active compounds read low 1.02 | S. cerevisiae deletion strains, locus YOR136W, strain idh2, active compounds read low 1 | S. cerevisiae deletion strains, locus YOR144C, strain elg1, active compounds read low 1 | S. cerevisiae deletion strains, locus YOR184W, strain ser1, active compounds read low 0.997 | S. cerevisiae deletion strains, locus YOR265W, strain rbl2, active compounds read low 1.01 | S. cerevisiae deletion strains, locus YOR270C, strain vph1, active compounds read low 0.975 | S. cerevisiae deletion strains, locus YOR290C, strain snf2, active compounds read low 1 | S. cerevisiae deletion strains, locus YOR316C, strain cot1, active compounds read low 1.01 | S. cerevisiae deletion strains, locus YPL051W, strain arl3, active compounds read low 1.02 | S. cerevisiae deletion strains, locus YPL055C, strain LGE1, active compounds read low 0.998 | S. cerevisiae deletion strains, locus YPL078C, strain atp4, active compounds read low 1.02 | S. cerevisiae deletion strains, locus YPL106C, strain sse1, active compounds read low 1.03 | S. cerevisiae deletion strains, locus YPL240C, strain hsp82, active compounds read low 0.992 | S. cerevisiae deletion strains, locus YPL241C, strain CIN2, active compounds read low 1.01 | S. cerevisiae deletion strains, locus YPR119W, strain clb2, active compounds read low 0.998 | S. cerevisiae deletion strains, locus YPR141C, strain kar3, active compounds read low 1.01 | S. cerevisiae deletion strains, locus YPR163C, strain tif3, active compounds read low 1.01 | S. cerevisiae deletion strains, locus YPR167C, strain met16, active compounds read low 1 | S. cerevisiae deletion strains, strain wtn01, active compounds read low 1 | S. cerevisiae strains, strain wild type, active compounds read low 0.994
active: S. cerevisiae deletion strains, locus YLL041C, strain sdh2, active compounds read low 0.9 | S. cerevisiae deletion strains, locus YLR113W, strain HOG1, active compounds read low 0.232 | S. cerevisiae deletion strains, locus YNL183C, strain NPR1, active compounds read low 0.0704 | S. cerevisiae deletion strains, locus YOR231W, strain MKK1, active compounds read low 0.124 | S. cerevisiae deletion strains, locus YPL256C, strain CLN2, active compounds read low 0.162
